Experimental data published in PubChem BioAssay.
The source made the active and inactive calls.

How the values were obtained:
[1] = small molecules captured by biotinylated probe aFSTL3 – biochemical, small-molecule microarray, fluorescence 635/667, stem cell growth factor project, primary screen (AID 1064); conditions: higher = more signal;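 further: measures binding of the biotinylated anti-FSTL3 antibody to printed compounds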
[2] = binders from COS7 lysate, DM2A8 probe, primary screen, torsin A project, cell lysate, small-molecule microarray, fluorescence 635/667 (AID 1065); conditions: higher = more signal, COS7 lysate expressing mutant human TOR1A
[3] = small molecules captured by biotinylated probe aFGF2 – biochemical, small-molecule microarray, fluorescence 635/667, stem cell growth factor project, primary screen (AID 1067); conditions: higher = more signal;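 further: measures binding of biotinylated aFGF2 protein to printed compounds on slides; z-score merges feature fluorescence and signal-to-noise across triplicate slides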
[4] = small molecules captured by biotinylated probe aFGF10 – biochemical, small-molecule microarray, fluorescence 635/667, stem cell growth factor project, primary screen (AID 1071); conditions: higher = more signal;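 further: score merges 667 nm spot intensity and signal to noise from triplicate slides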
[5] = target: Neurogenic locus notch homolog protein 2 (Homo sapiens) (UniProt Q04721); test: small molecules binding Notch2 protein – biochemical, small-molecule microarray, 635 nm fluorescence, stem cell growth factors, primary screen (AID 1073); conditions: higher = more signal
Sequence of Neurogenic locus notch homolog protein 2 (Homo sapiens) (Q04721 whole entry, looked up, canonical isoform): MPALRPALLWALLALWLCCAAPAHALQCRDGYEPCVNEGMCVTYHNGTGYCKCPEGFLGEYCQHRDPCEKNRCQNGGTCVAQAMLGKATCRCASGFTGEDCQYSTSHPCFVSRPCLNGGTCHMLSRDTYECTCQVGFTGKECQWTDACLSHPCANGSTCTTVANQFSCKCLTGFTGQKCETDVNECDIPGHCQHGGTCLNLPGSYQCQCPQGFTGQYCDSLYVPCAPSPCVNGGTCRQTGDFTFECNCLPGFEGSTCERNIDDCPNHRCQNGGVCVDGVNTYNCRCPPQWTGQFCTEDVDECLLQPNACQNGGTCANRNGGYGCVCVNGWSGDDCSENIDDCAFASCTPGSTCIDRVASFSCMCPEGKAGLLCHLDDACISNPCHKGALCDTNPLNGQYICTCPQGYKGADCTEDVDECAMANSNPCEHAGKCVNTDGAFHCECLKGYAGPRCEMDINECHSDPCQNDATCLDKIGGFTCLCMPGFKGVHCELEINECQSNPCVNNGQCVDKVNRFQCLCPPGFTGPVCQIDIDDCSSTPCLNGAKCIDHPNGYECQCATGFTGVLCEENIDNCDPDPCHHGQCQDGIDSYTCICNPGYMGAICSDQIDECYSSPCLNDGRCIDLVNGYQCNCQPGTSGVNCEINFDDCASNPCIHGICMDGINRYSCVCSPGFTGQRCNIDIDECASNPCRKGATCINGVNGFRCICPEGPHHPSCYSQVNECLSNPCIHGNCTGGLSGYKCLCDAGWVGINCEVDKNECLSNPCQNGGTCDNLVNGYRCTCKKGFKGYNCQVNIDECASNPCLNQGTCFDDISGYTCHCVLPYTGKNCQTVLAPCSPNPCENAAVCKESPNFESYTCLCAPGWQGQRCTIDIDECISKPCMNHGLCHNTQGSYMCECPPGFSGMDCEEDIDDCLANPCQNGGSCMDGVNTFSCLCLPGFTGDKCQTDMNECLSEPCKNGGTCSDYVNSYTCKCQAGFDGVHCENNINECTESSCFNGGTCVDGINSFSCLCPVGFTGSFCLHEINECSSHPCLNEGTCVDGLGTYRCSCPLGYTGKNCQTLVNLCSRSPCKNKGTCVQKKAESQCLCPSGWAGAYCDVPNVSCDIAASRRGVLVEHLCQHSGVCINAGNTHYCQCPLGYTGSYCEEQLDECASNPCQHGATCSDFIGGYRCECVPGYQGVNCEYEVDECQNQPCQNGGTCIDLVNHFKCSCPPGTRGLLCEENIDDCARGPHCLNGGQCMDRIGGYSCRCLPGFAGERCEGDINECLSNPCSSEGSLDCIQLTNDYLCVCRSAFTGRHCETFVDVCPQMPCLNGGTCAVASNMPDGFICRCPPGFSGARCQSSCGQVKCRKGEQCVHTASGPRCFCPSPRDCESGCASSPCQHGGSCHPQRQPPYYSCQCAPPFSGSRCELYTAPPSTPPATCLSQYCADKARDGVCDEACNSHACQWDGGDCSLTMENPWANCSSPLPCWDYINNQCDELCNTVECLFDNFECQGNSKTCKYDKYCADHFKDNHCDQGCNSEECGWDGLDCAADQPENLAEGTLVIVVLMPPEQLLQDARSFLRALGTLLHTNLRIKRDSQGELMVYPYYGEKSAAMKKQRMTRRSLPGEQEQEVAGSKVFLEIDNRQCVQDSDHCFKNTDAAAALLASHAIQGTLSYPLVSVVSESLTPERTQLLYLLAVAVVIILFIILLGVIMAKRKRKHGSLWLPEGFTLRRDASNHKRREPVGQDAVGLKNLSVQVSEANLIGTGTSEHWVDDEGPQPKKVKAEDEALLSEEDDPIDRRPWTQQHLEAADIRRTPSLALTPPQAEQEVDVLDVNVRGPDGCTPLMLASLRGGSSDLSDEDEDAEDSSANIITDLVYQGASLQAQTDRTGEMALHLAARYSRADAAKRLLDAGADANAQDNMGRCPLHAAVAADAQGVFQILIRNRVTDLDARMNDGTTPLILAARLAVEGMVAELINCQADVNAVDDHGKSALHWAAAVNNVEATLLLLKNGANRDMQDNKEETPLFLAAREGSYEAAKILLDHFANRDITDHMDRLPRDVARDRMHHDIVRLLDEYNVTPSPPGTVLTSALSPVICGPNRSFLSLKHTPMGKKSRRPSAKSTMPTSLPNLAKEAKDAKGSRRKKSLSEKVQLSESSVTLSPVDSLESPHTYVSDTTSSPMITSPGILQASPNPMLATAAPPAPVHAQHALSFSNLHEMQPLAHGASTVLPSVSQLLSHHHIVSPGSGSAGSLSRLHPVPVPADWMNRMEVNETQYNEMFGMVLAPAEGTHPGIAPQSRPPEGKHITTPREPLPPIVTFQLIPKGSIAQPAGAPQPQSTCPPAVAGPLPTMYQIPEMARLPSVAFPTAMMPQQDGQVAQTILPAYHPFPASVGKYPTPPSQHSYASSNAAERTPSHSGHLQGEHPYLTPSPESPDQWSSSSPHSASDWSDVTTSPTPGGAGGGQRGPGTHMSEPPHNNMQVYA

[6] = target: Pro-neuregulin-1, membrane-bound isoform (Homo sapiens) (UniProt Q02297); test: small molecules binding neuregulin-1 protein – biochemical, small-molecule microarray, fluorescence 635/667, psychiatric disease protein project, primary screen (AID 1075); conditions: NRG1 binding, 635 nm fluorescence, higher = more signal;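 further: score combines 667 nm spot fluorescence with signal to noise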
Sequence of Pro-neuregulin-1, membrane-bound isoform (Homo sapiens) (Q02297 whole entry, looked up, the tested form may be a part, canonical isoform): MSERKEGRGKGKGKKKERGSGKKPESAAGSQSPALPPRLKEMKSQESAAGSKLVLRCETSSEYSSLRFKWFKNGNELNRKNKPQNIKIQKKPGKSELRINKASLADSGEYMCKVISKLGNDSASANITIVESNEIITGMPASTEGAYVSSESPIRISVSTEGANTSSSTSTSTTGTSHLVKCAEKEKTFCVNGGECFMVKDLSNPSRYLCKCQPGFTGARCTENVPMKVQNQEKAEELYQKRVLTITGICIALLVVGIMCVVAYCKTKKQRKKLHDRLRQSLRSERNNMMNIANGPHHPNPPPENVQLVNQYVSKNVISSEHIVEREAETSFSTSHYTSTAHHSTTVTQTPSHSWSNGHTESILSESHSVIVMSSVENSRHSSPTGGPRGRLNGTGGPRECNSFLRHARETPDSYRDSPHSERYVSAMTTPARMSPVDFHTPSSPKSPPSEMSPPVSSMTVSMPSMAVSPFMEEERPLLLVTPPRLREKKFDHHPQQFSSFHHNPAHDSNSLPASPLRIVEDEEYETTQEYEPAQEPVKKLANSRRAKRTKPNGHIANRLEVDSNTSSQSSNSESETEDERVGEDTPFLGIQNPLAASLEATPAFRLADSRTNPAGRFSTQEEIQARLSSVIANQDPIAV

[7] = tested on: Neuregulin-1 EGF-like domain; test: small molecules binding NRG1 EGF domain – biochemical, small-molecule microarray, 635 nm fluorescence, primary screen (AID 1081); conditions: higher = more signal;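 further: binding of the protein to compounds printed on small-molecule microarray slides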
[8] = FRG1 expression reporter modulators in myotubes – cell-based, C2C12 myotubes, firefly/Renilla luciferase, luminescence, FRG1 inhibition for FSHD, primary screen (AID 1084); conditions: FRG1 promoter luciferase, higher = more signal, called active from +8 up or from −8 down
[9] = small molecules captured by biotinylated probe aFST – biochemical, small-molecule microarray, fluorescence 635/667, stem cell growth factor project, primary screen (AID 1086); conditions: higher = more signal;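 further: score merges 667 nm fluorescence with signal-to-noise of each printed compound spot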
[10] = binders of probe aHhip on microarray, primary screen, stem cell growth factor project, biochemical, small-molecule microarray, fluorescence 635/667 (AID 1087); conditions: higher = more signal;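 further: score merges spot fluorescence at 667nm with spot signal to noise ratio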

Structure (SMILES) | composite z-score [1] | composite z-score [2] | composite z-score [3] | composite z-score [4] | composite z-score [5] | composite z-score [6] | composite z-score [7] | z-score [8] | composite z-score [9] | composite z-score [10]
CCN1C(=O)[C@H]2[C@H]3[C@H](O)[C@H](O)CC(=NOCc4ccccc4)[C@@H]3CC[C@H]2C1=O | -0.239 | 0.441 | -0.197 | 0.31 | 0.931 | -0.195 | 0.567 | -0.641 (inactive) | 0.0882 | -0.3
COC(=O)CC=C[C@H](C)[C@H](CO)NS(=O)(=O)c1ccc(C)cc1 | -0.634 | 0.0049 | -0.163 | 0.476 | 0.24 | -0.0696 | 0.629 | -0.599 (inactive) | 0.12 | -0.132
COc1cccc([C@@H]2Oc3ccc(Br)cc3C(=O)[C@H]2O)c1 | -0.614 | 0.291 | -0.0291 | 0.783 | 0.458 | 0.297 | 0.972 | 3.62 (inactive) | 0.0846 | 0.235
CC(C)c1ccc(NN2C(C(O)c3ccc4c(c3)OCO4)C=CC3C(=O)N(c4ccccc4)C(=O)C32)cc1 (stereo not given) | 0.542 | 0.461 | 0.0899 | 0.839 | 1.34 | 1.82 | 1.24 | 2.22 (inactive) | 1.07 | 0.103
C=CC[C@@H]1C=C[C@H](ON=C2c3cc(OC)ccc3O[C@H](c3cccc(OC)c3)[C@H]2O)[C@@H](CO)O1 | -0.342 | 0.0359 | -0.1 | 0.415 | 0.144 | 0.0499 | -0.199 | -0.577 (inactive) | 0.127 | -0.0994
CN(C)CCCNC(=O)[C@@H]1c2ccccc2C(=O)N(Cc2ccccc2)[C@H]1c1ccc(CO)cc1 | 0.532 | -0.338 | 0.311 | -0.343 | -1.08 | -0.0367 | 0.571 | -1.01 (inactive) | 0.178 | -0.363
CCOc1ccc(N2C(=O)/C(=C/C=C/c3ccccc3OC)S(=O)(=O)C2c2cccc([N+](=O)[O-])c2)cc1 (stereo not given) | -0.0317 | 0.232 | -0.0906 | 0.281 | 0.344 | 0.903 | -0.142 | -1.75 (inactive) | 0.323 | -0.515
COc1ccc([Si](C)(C)[C@@H]2[C@@H](CC(=O)N3CCC[C@H]3CO)O[C@]3(C(=O)N(Cc4cccc(N5CCC5=O)c4)c4ccccc43)[C@H]2C)cc1 | -0.0723 | 0.461 | -0.0715 | 0.45 | 0.322 | 1.51 | 1.14 | -0.548 (inactive) | -0.187 | 0.107
CCCC[C@H]1OB(O)C[C@H]2C1=C(C)C[C@H]1C(=O)N(C)C(=O)[C@H]12 | -0.626 | 0.441 | -0.0562 | 0.719 | 1.09 | 0.053 | 0.938 | -0.252 (inactive) | 0.349 | -0.156
CCOC(=O)[C@H](Cc1ccccc1)NC(=O)CCC1CC(OC(=O)NCc2ccc3c(c2)OCO3)CC2(CCCC(COC(=O)NCC3CCCCC3)O2)O1 (stereo not given in full) | -0.632 | 0.247 | -0.0775 | 0.256 | 1.19 | 0.306 | 1.04 | 1.2 (inactive) | 1.27 | -0.0994
Cn1cccc1C(O)C1C=CC2C(=O)NC(=O)C2N1Nc1ccccn1 (stereo not given) | -0.177 | 0.124 | -0.179 | -0.0312 | 0.359 | 0.782 | 0.371 | 1.63 (inactive) | 0.339 | 0.0053
CCOC(=O)NN=C1C[C@@H](O)[C@@H](O)[C@@H]2[C@@H]3C(=O)N(C4CCCCC4)C(=O)[C@@H]3CC[C@H]12 | -0.242 | 0.459 | -0.067 | 0.267 | 0.932 | 0.215 | 0.444 | 0.228 (inactive) | 0.142 | -0.0994
CN1C(=O)C2C(C1=O)C1C=C(CCCO)C2C(c2ccc(CN3CCCC3)cc2)N1C (stereo not given) | 0.192 | 0.249 | -0.0902 | -0.302 | -0.291 | 0.0016 | 0.725 | 0.243 (inactive) | -0.424 | 0.0749
CO[C@@H]1COC(=O)CC=C[C@@H](C)[C@H](OC)COC(=O)[C@H](COCc2ccccc2)NC(=O)CC=C[C@H]1C | 0.0122 | 0.843 | -0.0775 | -0.0228 | -0.0992 | -0.673 | -0.831 | -0.886 (inactive) | -0.455 | -0.0618
CCc1cc2c(nc1CC)CCN(CCC(C)=NOC[C@@H](O)[C@H]1O[C@@H]3OC(C)(C)O[C@@H]3[C@H]1O)C2 | -0.436 | 0.273 | -0.148 | 0.0851 | 0.191 | 0.146 | 0.335 | 1.35 (inactive) | 0.0391 | -0.0088
O=C1[C@H]2[C@H]3[C@H](O)[C@H](O)CC(=NO[C@@H]4O[C@H](CO)[C@@H](O)[C@H](O)[C@H]4O)[C@@H]3CC[C@H]2C(=O)N1c1ccc(F)cc1F | -0.383 | 1.17 | -0.125 | 0.442 | 0.482 | -0.141 | 0.386 | 1.06 (inactive) | 0.0076 | 0.2
CO[C@H]1COC(=O)[C@@H]2CCCN2C(=O)[C@@H](C)COC(=O)CC=C[C@@H]1C | -0.553 | 1.69 | -0.118 | 0.624 | 0.0761 | -0.446 | 0.997 | 0.36 (inactive) | 0.107 | -0.249
CCOC(=O)NN=C1C[C@@H](O)[C@@H](O)[C@@H]2[C@@H]3C(=O)N(C4CCCCC4)C(=O)[C@@H]3CC[C@@H]12 | -0.236 | 0.584 | -0.194 | 0.469 | 0.489 | -0.123 | -0.424 | -0.371 (inactive) | 0.554 | -0.132
C#CCCCON=C1C[C@@H](O)[C@@H](O)[C@@H]2[C@@H]3C(=O)N(Cc4ccccc4)C(=O)[C@@H]3CC[C@H]12 | -0.304 | 0.251 | -0.116 | 0.317 | 0.69 | 0.197 | -0.0787 | -0.0765 (inactive) | 0.149 | -0.169
O=C1O[C@@H](c2ccccc2)[C@@H](c2ccccc2)N2[C@@H](c3ccc(OCCO)cc3)[C@]3(C(=O)Nc4ccccc43)[C@@H](C(=O)N3CCN(c4ncccn4)CC3)[C@H]12 | 0.0612 | 0.574 | -0.0493 | 0.267 | 1.25 | 1.27 | 1.34 | -0.968 (inactive) | 0.847 | 0.106
CC(C)CON=C1[C@H]2CCn3c(=O)n(-c4ccccc4)c(=O)n3[C@H]2[C@H](O)[C@@H]2O[C@H]12 | -0.358 | -0.0519 | -0.102 | 0.325 | 0.532 | -0.0371 | 0.323 | -0.217 (inactive) | 0.204 | -0.069
CO[C@H]1COC(=O)[C@H](C)NC(=O)[C@@H](C)COC(=O)CC=C[C@@H]1C | -0.618 | 1.06 | -0.116 | 0.409 | -0.0804 | -0.194 | 0.547 | -0.599 (inactive) | 0.0356 | -0.434
COc1ccc(O[C@H]2C=C[C@@H](c3ccccc3)O[C@@H]2COC(=O)N2CCCCC2)cc1 | -0.0055 | 0.38 | -0.0493 | -0.479 | -0.701 | -0.578 | -0.77 | -0.216 (inactive) | -0.0007 | -0.171
COCCOC(=O)N1C(=O)[C@@]2(c3cc(C#CCNC(N)=O)ccc31)[C@H](c1ccccc1OCCO)N1[C@H](c3ccccc3)[C@H](c3ccccc3)OC(=O)[C@H]1[C@@H]2C(=O)N1CCN(c2ncccn2)CC1 | 0.202 | 1 | 0.0019 | 1.15 | 1.27 | 1.27 | 0.955 | -1.69 (inactive) | 0.141 | -0.0618
COCC(=C=CC[C@@H](O)c1ccccc1OCCO)CCO | -0.181 | 0.44 | 0.0201 | 0.492 | 0.375 | 0.19 | 1.27 | 0.0373 (inactive) | 0.175 | -0.0618
CC(C)=NOCc1cccc(-c2cc(-c3ccccc3)no2)c1 | -0.575 | 0.221 | -0.0767 | 0.717 | 0.0486 | 0.205 | 0.345 | 0.603 (inactive) | 0.376 | 0.0024
O=C1C[C@@H](O)[C@@H](O)[C@@H]2[C@@H]3C(=O)N(c4ccc(F)cc4F)C(=O)[C@@H]3CC[C@@H]12 | -0.416 | 0.267 | -0.122 | 0.315 | 0.627 | 0.0489 | 0.823 | 0.25 (inactive) | 0.153 | 0.144
